Among the data in PubChem BioAssay (Tox21) are Potency and outcome values, retold here.

The structures appear in SMILES notation. Values joined by “and” are separate entries in the source; they are usually repeats but may differ in a detail not shown here. Identical values can stand only once. Results filed as inconclusive are left out. Active and inactive are the calls of the source. Unless noted, calls follow the shape of the dose curve; as a rule, active = well fitted curve in the direction sought with a large enough effect in the repeat runs; inconclusive = weak or mixed curves; inactive = no such curve, though single readings can be large; an effect the other way counts as inactive or inconclusive.

Assay [1] in a line: A CellTox Green Cytotoxicity Assay to monitor cytotoxicity in HEK293 cells - 32 hour (AID 1224881). Also: nearly all actives have a fitted effect of over 40% in size. Also: potency is read from the fitted curve at half-maximal effect. A digest of the protocol: (§1)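 Dead-cell fluorescence measured kinetically: asymmetric cyanine dye, HEK293, 600 cells/well, 5 h settle, 23 nL cpd/DMSO, 37 C, reads 0–40 h every 8 h.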
Assay [2] is described as follows: A CellTox Green Cytotoxicity Assay to monitor cytotoxicity in HepG2 cells - 0 hour (AID 1224882). Also: nearly all actives have a fitted effect of over 35% in size. A digest of the protocol: (§2)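 First, HepG2 cells (600/well) mixed with reagent were plated; second, after 5 h at 37 C they received compounds via pintool; third, fluorescence was measured at 0 h through 40 h at 8 h intervals.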
Assay [3] can be described thus: A CellTox Green Cytotoxicity Assay to monitor cytotoxicity in HepG2 cells - 32 hour (AID 1224883). Also: nearly all actives have a fitted effect of over 50% in size. Also: potency is read from the fitted curve at half-maximal effect. A digest of the protocol: as §2
The nature of assay [4]: A CellTox Green Cytotoxicity Assay to monitor cytotoxicity in HEK293 cells - 8 hour (AID 1224884). Also: nearly all actives have a fitted effect of over 35% in size. Also: potency is read from the fitted curve at half-maximal effect. The method, boiled down:
as §1

A short description of assay [5]: qHTS RealTime-Glo MT Cell Viability Assay in HepG2 cells - 16 hour (AID 1224885). Also: nearly all actives have a fitted effect of over 50% in size. Also: potency is read from the fitted curve at half-maximal effect. A digest of the protocol:
(§3)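 Cell number in HepG2 cultures estimated from NanoLuc luminescence generated by metabolic reduction of a prosubstrate by living cells. The homogeneous, nonlytic format allowed repeated reads at 0, 8, 16, 24, 32 and 40 h of compound exposure.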

A short description of assay [6]: qHTS RealTime-Glo MT Cell Viability Assay in HEK293 cells - 24 hour (AID 1224886). Also: nearly all actives have a fitted effect of over 50% in size. Also: potency is read from the fitted curve at half-maximal effect. The method, boiled down:
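Homogeneous bioluminescent viability format in HEK293 cells (600 cells/well). Following 5 h at 37 C/5% CO2, 23 nL compound was pintooled; the signal was measured repeatedly during 40 h incubation.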

A short description of assay [7]: qHTS RealTime-Glo MT Cell Viability Assay in HEK293 cells - 8 hour (AID 1224887). Also: top concentration of the series differs between compounds; nearly all actives have a fitted effect of over 50% in size. The method, boiled down:
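600 HEK293 cells per well, dispensed already mixed with RealTime-Glo MT reagents. Compound dosing came 5 h later. The same wells were read for luminescence at 0, 8, 16, 24, 32 and 40 h of exposure at 37 C.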

The nature of assay [8]: A CellTox Green Cytotoxicity Assay to monitor cytotoxicity in HEK293 cells - 16 hour (AID 1224888). Also: nearly all actives have a fitted effect of over 35% in size. Also: potency is read from the fitted curve at half-maximal effect. A digest of the protocol:
as §1

A short description of assay [9]: A CellTox Green Cytotoxicity Assay to monitor cytotoxicity in HepG2 cells - 8 hour (AID 1224890). Also: nearly all actives have a fitted effect of over 45% in size. Also: potency is read from the fitted curve at half-maximal effect. The method, boiled down:
as §2

A short description of assay [10]: qHTS assay to identify small molecule antagonists of the estrogen receptor alpha (ER-alpha) signaling pathway using the BG1 cell line in the presence of 0.1 nM 17-beta-estradiol - cell viability counter screen (AID 1259241). Also: nearly all actives have a fitted effect of over 40% in size. A digest of the protocol: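 VM7Luc4E2, 4,000 cells/well, phenol red-free medium + 10% charcoal-stripped FBS; 24 hr plating; cpd + 0.1 nM E2 final, 22 hr 37C/5% CO2; CellTiter-Fluor 30 min, fluorescence.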

Assay [11] in a line: qHTS assay to identify small molecule antagonists of the androgen receptor (AR) signaling pathway using the MDA cell line in the presence of 0.5 nM R1881 - cell viability counter screen (AID 1259242). Also: nearly all actives have a fitted effect of over 45% in size. Also: potency is read from the fitted curve at half-maximal effect. A digest of the protocol:
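qHTS format. MDA-kb2 (MMTV-luc, AR/GR responsive) + cpd + 0.5 nM R1881 final, 16 hr 37C/0% CO2 → CellTiter-Fluor 30 min → fluorescence intensity.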

The target of assay [12] is Estrogen receptor (Homo sapiens) (UniProt P03372). Kind of assay: qHTS assay to identify small molecule antagonists of the estrogen receptor alpha (ER-alpha) signaling pathway using the BG1 cell line in the presence of 0.1 nM 17-beta-estradiol (AID 1259244). Also: nearly all actives have a fitted effect of over 50% in size. The method, boiled down:
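Reporter is a stably transfected luciferase under four estrogen responsive elements in VM7Luc4E2 cells expressing native full-length ER-alpha; inhibition of 0.1 nM (final) 17beta-estradiol-driven signal over 22 h is read by luminescence.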

Assay [13] in a line: qHTS assay to identify small molecule phospholipidosis (PLD) inducers (AID 1259344; active = well fitted curve in the direction sought with a large enough effect; an effect the other way counts as inactive or inconclusive). The method, boiled down: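 After 4 h attachment on collagen I, HepG2 cells were dosed with compound alongside LipidTOX Red, kept 24 h at 37 C, fixed, and imaged for lamellar phospholipid pits.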
Assay [14] in a line: qHTS assay to identify small molecule HDAC inhibitors (AID 1259364).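 Also: wild-type HCT-116 cells with endogenous class I/II HDAC activity; top concentration of the series differs between compounds; nearly all actives have a fitted effect of over 45% in size.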 The method, boiled down: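 Quantitative high-throughput format: overnight-seeded HCT-116 cells got compounds for 2 hr at 37C; HDAC-Glo I/II reagent added, 30 min RT, luminescence measured.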
Assay [15] can be described thus: qHTS assay to identify small molecule HDAC inhibitors - cell viability counter screen (AID 1259365). A digest of the protocol: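 Luminescence from CellTiter-Glo, developed 30min at room temperature, reports viability of wild-type HCT-116 cells treated 2hr with compounds at 37 C and 5% CO2 after overnight plating.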
Assay [16] can be described thus: qHTS assay to identify small molecule agonists of the sonic hedgehog signaling (Shh) pathway - cell viability counter screen (AID 1259366). Also: nearly all actives have a fitted effect of over 50% in size. Also: potency is read from the fitted curve at half-maximal effect. A digest of the protocol:
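Cytotoxicity counter screen run in the same wells as the Shh reporter assay. NIH/3T3 cells carrying a Gli1 response element–driven luciferase were treated with DMSO-dissolved compounds for 24hr, and live-cell protease activity was measured with CellTiter-Fluor.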

Assay [17] is described as follows: qHTS assay to identify small molecule antagonists of the sonic hedgehog signaling (Shh) pathway - cell viability counter screen (AID 1259367). Also: nearly all actives have a fitted effect of over 55% in size. Also: potency is read from the fitted curve at half-maximal effect. The method, boiled down:
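Conditioned medium drove Shh signaling in 3T3 Gli1-Luc cells exposed to compounds at 37C and 5% CO2. Viability was determined from CellTiter-Fluor fluorescence, with reagent incubated 1 hr after 23 hr of treatment.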

Assay [18] is described as follows: qHTS assay to identify small molecule agonists of the sonic hedgehog signaling (Shh) pathway (AID 1259368; calls by dose curve;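 also: NIH/3T3-derived 3T3Gli1-Luc cells carrying a stable Gli1-driven firefly luciferase reporter; series mostly up to about 92 µM; nearly all actives have a fitted effect of over 15% in size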). The method, boiled down:
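Quantitative high-throughput format using a Gli1-driven firefly luciferase reporter line derived from NIH/3T3 cells. After a 24 hr compound treatment at 37 C and 5% CO2, luminescence reported Gli1 response element activity.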

A short description of assay [19]: qHTS RealTime-Glo MT Cell Viability Assay in HepG2 cells - 0 hour (AID 1224889). Also: nearly all actives have a fitted effect of over 50% in size. The method, boiled down:
as §3

For assay [20], the target named is Androgen receptor (Homo sapiens) (UniProt P10275). Kind of assay: qHTS assay to identify small molecule antagonists of the androgen receptor (AR) signaling pathway using the MDA cell line in the presence of 0.5 nM R1881 (AID 1259243). The method, boiled down: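 Antagonist mode quantitative HTS in MDA-kb2 MMTV-luciferase cells, agonist R1881 at 0.5 nM final, 16 hr exposure at 37C and 0% CO2, luminescent detection.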
Androgen receptor (Homo sapiens), sequence (P10275 whole entry, looked up): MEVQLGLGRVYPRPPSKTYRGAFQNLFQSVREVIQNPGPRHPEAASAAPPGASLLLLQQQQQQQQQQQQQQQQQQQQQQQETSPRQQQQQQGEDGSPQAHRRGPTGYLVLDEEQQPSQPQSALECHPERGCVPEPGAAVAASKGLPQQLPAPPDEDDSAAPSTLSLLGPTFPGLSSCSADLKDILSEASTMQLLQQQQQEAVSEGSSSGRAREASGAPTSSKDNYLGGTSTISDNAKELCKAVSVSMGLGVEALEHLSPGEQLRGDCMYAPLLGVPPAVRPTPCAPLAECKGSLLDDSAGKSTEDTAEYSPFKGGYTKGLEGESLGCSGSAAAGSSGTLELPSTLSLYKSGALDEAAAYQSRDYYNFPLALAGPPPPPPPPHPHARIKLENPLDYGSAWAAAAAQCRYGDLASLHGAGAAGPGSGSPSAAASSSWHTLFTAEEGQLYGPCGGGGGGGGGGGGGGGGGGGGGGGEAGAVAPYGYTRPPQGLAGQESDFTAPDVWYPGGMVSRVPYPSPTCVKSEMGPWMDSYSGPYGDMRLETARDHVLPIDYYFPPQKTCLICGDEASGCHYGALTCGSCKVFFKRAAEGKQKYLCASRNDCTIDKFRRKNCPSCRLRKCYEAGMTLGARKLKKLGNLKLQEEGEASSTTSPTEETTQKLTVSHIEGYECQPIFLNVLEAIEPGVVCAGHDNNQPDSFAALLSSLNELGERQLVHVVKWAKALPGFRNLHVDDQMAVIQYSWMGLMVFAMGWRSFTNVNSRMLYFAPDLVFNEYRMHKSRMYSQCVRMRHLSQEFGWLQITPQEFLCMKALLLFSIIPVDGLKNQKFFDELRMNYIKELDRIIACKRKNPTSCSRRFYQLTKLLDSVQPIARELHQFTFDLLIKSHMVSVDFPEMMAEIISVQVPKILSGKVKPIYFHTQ

Estrogen receptor (Homo sapiens), sequence (P03372 whole entry, looked up): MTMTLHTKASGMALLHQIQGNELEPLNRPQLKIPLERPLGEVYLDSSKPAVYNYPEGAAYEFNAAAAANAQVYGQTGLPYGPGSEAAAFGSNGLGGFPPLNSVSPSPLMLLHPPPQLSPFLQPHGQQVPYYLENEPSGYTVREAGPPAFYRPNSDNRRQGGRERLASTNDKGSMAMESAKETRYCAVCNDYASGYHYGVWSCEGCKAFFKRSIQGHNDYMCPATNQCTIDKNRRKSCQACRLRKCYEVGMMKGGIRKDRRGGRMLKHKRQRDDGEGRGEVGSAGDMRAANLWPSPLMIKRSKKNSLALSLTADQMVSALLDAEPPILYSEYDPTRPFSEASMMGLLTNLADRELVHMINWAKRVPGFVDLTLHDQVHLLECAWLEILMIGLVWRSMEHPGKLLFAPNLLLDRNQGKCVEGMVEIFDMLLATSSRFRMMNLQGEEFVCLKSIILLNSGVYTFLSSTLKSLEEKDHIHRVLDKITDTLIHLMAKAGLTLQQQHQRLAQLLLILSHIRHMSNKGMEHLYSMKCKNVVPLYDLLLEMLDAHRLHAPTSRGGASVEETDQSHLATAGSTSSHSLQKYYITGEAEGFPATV

For the molecule `CN(N=O)C(=O)N[C@@H]1[C@@H](O)[C@H](O)[C@@H](CO)O[C@@H]1O`, the Potency entry in assay [1], in assay [2], in [3], in assay [4], in [5] and in [6] was “inactive” each time. The Potency entry in [7], in [8], in assay [9], in assay [10], in [11] and in assay [12] was “inactive” throughout. In addition, the Potency entry in [13], in assay [14], in assay [15], in assay [16] and in assay [17] was “inactive” throughout. The call in [18] was inactive.
Regarding `NC1CCCCC1`, the Potency result in assay [1], in assay [2], in [3], in assay [4], in assay [5] and in assay [6] was “inactive” throughout. For the same molecule, the Potency entry in assay [7], in [8], in assay [9], in assay [10], in assay [11] and in assay [12] was “inactive” throughout. The Potency result in [14], in assay [15], in assay [16] and in assay [17] was “inactive” throughout. In addition, in [18], the outcome was inactive.
Consider `Nc1c2c(nc3ccccc13)CCCC2`, for which the Potency entry in assay [1], in assay [2], in [3], in assay [4], in assay [5] and in assay [6] was “inactive” each time. Further, the Potency entry in [7], in [8], in [9], in assay [10], in assay [11] and in [12] was “inactive” each time. In addition, the Potency result in assay [14], in assay [15], in [16] and in [17] was “inactive” throughout. Further, the result in assay [18] was inactive.
For `CN1CCC[C@H]1c1cccnc1`, the Potency entry in assay [1], in assay [2], in [3], in [4], in assay [5] and in assay [6] was “inactive” throughout. In addition, the Potency entry in assay [7], in assay [8], in assay [19], in assay [9], in [10] and in assay [11] was “inactive” each time. Also, the Potency entry in [14], in assay [15], in [16] and in [17] was “inactive” each time. In assay [18], the molecule was called inactive.
As to `C[C@](N)(Cc1ccc(O)c(O)c1)C(=O)O`, the Potency result in assay [1], in assay [2], in [3], in [4], in [5] and in assay [6] was “inactive” each time. The Potency entry in [7], in [8], in assay [19], in [9], in assay [10] and in assay [11] was “inactive” in each case. The Potency entry in [13], in assay [14], in assay [15], in assay [16] and in [17] was “inactive” in each case. Also, in assay [18], the molecule was called inactive.
For `Cc1cccc(C)c1`, the Potency entry in assay [1], in assay [2], in [3], in assay [4], in assay [5] and in assay [6] was “inactive” throughout. Besides, the Potency result in assay [7], in assay [8], in assay [19], in [9], in [10] and in assay [11] was “inactive” in each case. Also, the Potency entry in assay [12], in assay [14], in assay [15], in assay [16] and in [17] was “inactive” in each case. Besides, the molecule was classed as inactive in [18].
Regarding `C=CCc1ccc(O)c(OC)c1`, the Potency result in assay [1], in assay [2], in [3], in assay [4], in [5] and in assay [6] was “inactive” in each case. Moreover, the Potency entry in assay [8], in assay [19], in assay [9], in assay [10], in assay [11] and in assay [12] was “inactive” throughout. Besides, the Potency entry in [13], in assay [14], in assay [15], in assay [16] and in assay [17] was “inactive” throughout. In addition, in assay [18], the outcome was inactive.
With `O=C1NS(=O)(=O)c2ccccc21`, the Potency entry in assay [1], in [2], in [3], in assay [4], in [5] and in assay [6] was “inactive” in each case. Moreover, the Potency entry in [8], in assay [19], in assay [9], in assay [10], in [11] and in assay [13] was “inactive” throughout. Also, the Potency result in assay [14], in [15], in assay [16] and in assay [17] was “inactive” in each case. Moreover, in assay [18], the result was inactive.
Consider `O=C1c2c(O)cccc2Cc2cccc(O)c21`, for which the Potency entry in assay [1], in [2], in assay [3], in assay [4], in assay [5] and in assay [6] was “inactive” throughout. Also, the Potency result in [8], in assay [19], in [9], in assay [10], in [11] and in [13] was “inactive” throughout. For the same molecule, the Potency result in assay [14], in assay [15], in assay [16] and in assay [17] was “inactive” each time. In assay [18], the result was inactive.
For `Cc1cc(=O)oc2cc(O)ccc12`, the Potency entry in assay [1], in assay [2], in assay [3], in assay [4], in assay [5] and in [6] was “inactive” throughout. Moreover, the Potency entry in assay [8], in assay [19], in assay [9], in assay [10], in assay [11] and in assay [12] was “inactive” throughout. For the same molecule, the Potency result in assay [13], in assay [14], in assay [15] and in assay [17] was “inactive” in each case. Besides, the outcome in assay [18] was inactive.
For `CN(C)C(=O)Nc1ccc(Cl)c(Cl)c1`, the Potency result in assay [1], in [2], in assay [3], in [4], in [5] and in assay [6] was “inactive” in each case. In addition, the Potency entry in assay [8], in [9], in assay [10], in assay [11], in [12] and in assay [13] was “inactive” in each case. In addition, the Potency result in [14], in assay [15], in assay [16] and in [17] was “inactive” each time. Further, in [20], the Potency was 30.5 µM (active) and 27.3 µM (active) and 23.7 µM (active). Moreover, in assay [18], the molecule was called inactive.
On to `CCCCCCCCCCCC[N+](C)(C)Cc1ccccc1`, for which the Potency in [1] is 38.1 µM (active) and 29.9 µM (active) and 23.9 µM (active); in assay [3], 17 µM (active) and 23.8 µM (active) and 10.7 µM (active); in [4], 59.7 µM (active); in [5], 21.5 µM (active) and 23.8 µM (active) and 12 µM (active); in [6] it was 4.28 µM (active) and 4.23 µM (active) and 3.01 µM (active); in assay [8], 48 µM (active) and 53.2 µM (active) and 26.8 µM (active). The Potency in assay [9] was 53.9 µM (active) and 47.4 µM (active) and 23.9 µM (active); in [11] it was 47.6 µM (active) and 37.4 µM (active) and 13.3 µM (active); in assay [16] it was 53.4 µM (active) and 52.8 µM (active) and 16.8 µM (active); in assay [17] it was 66.4 µM (active). Also, the Potency result in assay [2], in assay [19], in assay [10], in assay [13], in assay [14] and in [15] was “inactive” in each case. Further, in assay [18], the result was inactive.
